The values that follow are results of earlier work, collected in PubChem BioAssay AID977611.

In general, Kd refers to a measure of binding affinity in units of concentration.

The nature of the data set: PubChem AID 977611. Particulars: PDB protein-ligand complexes, literature Kd.

Out of some 3,900 compounds screened, about 3,900 (100%) were called active. No cut-off is given here; in the data, nearly all actives have Kd up to about 4200 µM. So high a share suggests a set chosen from earlier hits. Some of the results follow. Non-standard residues stand in square brackets, D forms with d. Square brackets hold non-standard residues; d marks the D form. Residues, ends and D or L forms follow the SMILES beside them. Peptide text beside a SMILES is read from it. Thr(P(OH)3+) = C[C@@H](O[P+](O)(O)O)[C@H](N)C(=O)O; Orn(CH(NH2)2) = NC(N)NCCC[C@H](N)C(=O)O

As for H-DDFGGFEAAET-OH, the Kd (protein: ADP-ribosylation factor binding protein GGA1, PDB entry 1om9) is 70000 nM (active). As for `CC(C)C[C@H](NC(=O)[C@H](CCC(=O)O)NC(=O)[C@H](CCC(N)=O)NC(=O)[C@@H](NC(=O)[C@H](CO)NC(=O)[C@@H](N)C(C)C)[C@@H](C)O[P+](O)(O)O)C(=O)N[C@@H](Cc1ccc(O)cc1)C(=O)N[C@@H](CO)C(=O)O` (H-VS[Thr(P(OH)3+)]QELYS-OH), the Kd (protein: mammalian MDC1 FHA domain, PDB entry 3va4) was 40000 nM (active). For the compound H-EWGPWV-NH2, the Kd (protein: AP-1 COMPLEX SUBUNIT GAMMA-LIKE 2, PDB entry 2ymt) was 10 nM (active).

With `C[C@H](NC(=O)[C@@H](N)CO)C(=O)N[C@@H](CCCNC(N)N)C(=O)N[C@@H](Cc1c[nH]c2ccccc12)C(=O)N[C@@H](CCCNC(N)N)C(=O)N[C@@H](Cc1ccccc1)C(=O)N1CCC[C@H]1C(=O)N[C@@H](C)C(=O)N[C@@H](CCCNC(N)N)C(=O)N1CCC[C@H]1C(=O)NCC(=O)N[C@H](C(=O)O)[C@@H](C)O`, the Kd (protein: Menin (A541T mutation), PDB entry 4gq6) was 53 nM (active). Turning to H-EPQAPWME-OH, the Kd (protein: antibody Fab, PDB entry 3uyr) is 127 nM (active).

On to `CC(C)C[C@@H](NC(=O)[C@H]1CCCN1C(=O)[C@@H](Cc1c[nH]c2ccccc12)NC(=O)[C@@H](Cc1c[nH]c2ccccc12)NC(=O)[C@H](N)CC(=O)O)C(=O)N[C@H](C)C(=O)N[C@H](Cc1ccccc1)C(=O)N[C@H](CCC(=O)O)C(=O)N[C@H](C)C(=O)N[C@H](CC(C)C)C(=O)N[C@H](CC(C)C)C(=O)N[C@H](CCCNC(N)N)C(=O)O`, for which the dissociation constant Kd (protein: human MDM2 (Synthetic construct, 25-109), PDB entry 3iwy) was 53 nM (active). As for `CC(C)C[C@H](NC(=O)[C@H](Cc1c[nH]c2ccccc12)NC(=O)[C@H](CC(=O)O)NC(=O)[C@H](CCC(N)=O)NC(=O)[C@H](CC(N)=O)NC(=O)[C@H](CCCNC(N)N)NC(=O)[C@@H]1CCCN1C(=O)CNC(=O)[C@@H](N)CCC(=O)O)C(=O)O` (H-EGP[Orn(CH(NH2)2)]NQDWL-OH), for the setting “protein: H-2 class I histocompatibility antigen (Y159F mutation), PDB entry 4iho”, the Kd was 8000 nM (active).

As for `CSCC[C@H](NC(=O)[C@H](CCCCN)NC(=O)[C@@H](N)CCCCN)C(=O)N[C@H](C(=O)N[C@@H](Cc1ccccc1)C(=O)N[C@@H](CCC(N)=O)C(=O)N[C@H](C(=O)N1CCC[C@H]1C(=O)N[C@H](C(=O)N[C@@H](CC(=O)O)C(=O)N1CCC[C@H]1C(=O)N[C@@H](CC(C)C)C(=O)N[C@@H](CCC(=O)O)C(=O)O)[C@@H](C)O)[C@@H](C)O[P+](O)(O)O)[C@@H](C)O` (H-KKMTFQ[Thr(P(OH)3+)]PTDPLE-OH), the Kd (protein: FHA1 Domain of Rad53, PDB entry 1k3n) was 10200 nM (active). On to `CC[C@H](C)[C@H](NC(=O)[C@H](CC(=O)O)NC(=O)[C@H](Cc1ccc(O)cc1)NC(=O)[C@H](C)NC(=O)[C@H](C)NC(=O)CN)C(=O)N[C@@H](CO[P+](O)(O)O)C(=O)N[C@@H](CCC(N)=O)C(=O)N[C@H](C(=O)N[C@@H](Cc1ccccc1)C(=O)N1CCC[C@H]1C(=O)N[C@@H](Cc1ccccc1)C(=O)N[C@@H](C)C(=O)N[C@@H](C)C(=O)O)C(C)C`, for which the Kd (protein: Breast cancer type 1 susceptibility protein, PDB entry 1t2v) was 400 nM (active). Turning to H-SAVLQKKITDYFHPKK-OH, for the setting “protein: human proliferating cell nuclear antigen(PCNA), PDB entry 1vyj”, the dissociation constant Kd is 100 nM (active). As for H-SVPIQCTDKTDKQEALFK-OH, the Kd (protein: human tumor necrosis factor receptor(TRAF3), PDB entry 1l0a) is 23900 nM (active).

For `CCCCCCCCNc1cc(-c2ccc(OC)cc2)nc(N)n1`, the Kd (protein: Acetylcholine-binding protein AChBP, PDB entry 4qaa) was 360 nM (active).

`O=c1ccn([C@H]2C[C@H](O)[C@@H](CO[P+](O)(O)N[P+](O)(O)O[P+](O)(O)O)O2)c(=O)[nH]1`: the Kd (protein: DUTPase, PDB entry 4gv8) is 320 nM (active). `O=c1ccn([C@@H]2O[C@H](CO[P+](O)(O)O)[C@@H](O)[C@H]2O)c(=O)[nH]1`: the dissociation constant (Kd) (protein: Orotidine 5'-phosphate decarboxylase, PDB entry 3w07) was 420000 nM (active).

For `C[C@H]1O[C@@H](n2ccc(=O)[nH]c2=O)[C@H](O)[C@@H]1O`, the Kd (protein: GLUCOSYL-3-PHOSPHOGLYCERATE SYNTHASE (GpgS), PDB entry 4de7) is 16000 nM (active). Take `O=c1ccn([C@@H]2O[C@H](CO[P+](O)(O)N[P+](O)(O)O[P+](O)(O)O)[C@@H](O)[C@H]2O)c(=O)[nH]1`: the Kd (protein: Poly(A) RNA polymerase protein cid1, PDB entry 4nkt) was 1080 nM (active).
